This is a sample that favours compounds with a hit; in the whole collection about 2.9% have one here.
PfG6PD inh – PfG6PD (Plasmodium falciparum) enzyme inhibition; inhibition, % at 20 µM; PfGluPho enzyme, NADPH resazurin-diaphorase fluorescence; AID 504690; 350,000 compounds, 0.78% hits;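 active means inhibition reaching at least a set limit at 20 µM in the primary screen, cut at about 59% in these data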;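 further: 0% = DMSO wells with substrate and 100% = DMSO wells lacking glucose-6-phosphate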
APOBEC3A inh – blocks human APOBEC3A ssDNA deamination; P31941; 330,000 compounds, 0.41% hits; recombinant A3A, FAM/TAMRA ssDNA deamination fluorescence; inhibition, % at 20 µM; AID 493011;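 active means at least 40% inhibition at 20 µM here, with at most 30% in a related deaminase screen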;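 further: plate controls were A3A with DMSO for no effect and wells lacking A3A enzyme for full effect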
Target sequence (P31941 whole entry, looked up): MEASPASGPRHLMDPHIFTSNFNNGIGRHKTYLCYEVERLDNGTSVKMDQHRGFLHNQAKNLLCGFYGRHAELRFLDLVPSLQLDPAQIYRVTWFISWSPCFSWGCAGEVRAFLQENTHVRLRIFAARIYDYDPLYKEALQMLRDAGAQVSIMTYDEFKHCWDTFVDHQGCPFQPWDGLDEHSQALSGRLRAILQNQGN
A3G deaminase – blocks human APOBEC3G single-stranded DNA deamination; recombinant A3G, ssDNA deamination FAM/TAMRA fluorescence; inhibition, % at 20 µM; 330,000 compounds, 0.28% hits;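 active means inhibition of at least 40% at 20 µM, with no more than 30% in the related APOBEC3A deaminase screen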;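 further: plate controls were DMSO wells with A3G for no effect and wells lacking A3G enzyme for full effect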
Target sequence (Q9HC16 whole entry, looked up): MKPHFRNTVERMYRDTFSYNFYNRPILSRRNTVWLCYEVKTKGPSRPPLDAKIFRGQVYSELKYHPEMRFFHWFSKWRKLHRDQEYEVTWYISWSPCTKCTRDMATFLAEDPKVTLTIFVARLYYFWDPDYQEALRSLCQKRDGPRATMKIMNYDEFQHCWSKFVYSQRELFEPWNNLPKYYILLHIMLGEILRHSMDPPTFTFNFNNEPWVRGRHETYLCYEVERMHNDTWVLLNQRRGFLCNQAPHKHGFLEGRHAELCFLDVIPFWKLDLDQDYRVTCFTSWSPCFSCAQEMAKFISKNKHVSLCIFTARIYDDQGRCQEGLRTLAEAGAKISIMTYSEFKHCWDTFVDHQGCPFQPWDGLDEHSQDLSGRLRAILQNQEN
TAG inh – inhibitors of triacylglycerol accumulation; H9c2 cells, Nile Red lipid (TAG) fluorescence; cells loaded with 200 µM oleic acid; inhibition, % at 12.5 µM; 230,000 compounds, 0.66% hits; AID 651582;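 active means pattern-corrected inhibition of lipid staining of at least 50% with the nuclear-stain viability signal not falling by more than 50%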;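 further: 0% = DMSO wells and 100% = triacsin C control wells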
Cardio protect – protects H9c2 cardiomyocytes from peroxide injury; AID 588492; 360,000 compounds, 0.63% hits; protection from H2O2 cell death, % at 20 µM; H2O2 injury protection, ATPLite, 2 h;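 active means compounds giving at least 50% protection of heart cells from peroxide-induced death in the single-dose screen, raw or plate-pattern-corrected value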;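 further: 0% = DMSO wells with peroxide and 100% = DMSO wells without peroxide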
NadD inh – blocks S. aureus nicotinate mononucleotide adenylyltransferase. purified NadD enzyme, colorimetric absorbance read-out. inhibition, % at 20 µM. 360,000 compounds, 0.78% hits; in the data active means inhibition above about 26%
* = called active by the depositor; . = no result shown.

SMILES	PfG6PD inh	APOBEC3A inh	A3G deaminase	TAG inh	Cardio protect	NadD inh
CC(=O)Nc1ccc(S(=O)(=O)N(C)CC(=O)OCC(=O)NCc2ccco2)cc1	4	-1	-9	2	6	-3
O=C(N/N=C/c1ccccc1O)c1ccncc1	-21	1	0	-20	59*	0
O=C1CCc2cc(S(=O)(=O)NCc3ccc(F)cc3)cc3c2N1CCC3	-10	0	-11	7	2	-3
CCn1c(C)nc2cc(C(=O)NN=Cc3ccc([N+](=O)[O-])cc3)ccc21	9	1	0	13	11	-2
Cc1cc(/C=C2\SC(=S)NC2=O)c(C)n1C	15	14	12	.	-7	35*
O=C1OCC2=C1C(c1ccc(F)cc1)c1cc3c(cc1N2)OCCO3 (stereo not drawn)	-3	.	.	60*	-3	6
CCCn1nc(C(=O)Nc2nc(-c3ccccn3)cs2)c2ccccc2c1=O	-9	-3	-5	3	86*	2
N#CCCN1CCCc2cc(N=Nc3ccc(C(F)(F)F)cc3)ccc21	18	4	-3	57*	-10	3
O=C(c1ccccc1Cc1ccccc1)N1CCN(S(=O)(=O)c2ccccc2F)CC1	-17	-1	-4	-12	2	-4
O=C(NCCOC(=O)c1ccc([N+](=O)[O-])cc1)c1cccnc1	-18	3	-8	0	-2	0
COc1cc(/C=N/NC(=O)c2[nH]nc3c2CCc2ccccc2-3)ccc1O	8	0	-2	.	54*	13
CC1(c2ccccc2)CC(C)(C)N2C(=O)/C(=C3\SC(=S)NC3=O)c3cccc1c32 (stereo not drawn)	-7	.	.	.	-18	35*
Cc1ccc(S(=O)(=O)NNc2c3ccccc3nc3ccc(Cl)cc23)cc1	31	.	.	2	-8	11
CC(=O)OCc1nc2sc(C)c(C)c2c(=O)[nH]1	15	5	2	23	51*	0
Cc1ccc(C(=O)O)cc1N=Cc1cc(Br)cc(Br)c1O	4	.	.	9	77*	4
CCOC(=O)C1CCN(c2cc3c(cc2NC(=O)c2ccc(F)cc2)n(C)c(=O)n3C)CC1	25	1	-2	.	81*	-5
COc1ccc(NC(=O)c2sc3nc(N4CCOCC4)c4c(c3c2N)CC(C)(C)OC4)c(OC)c1	8	-5	-8	.	8	-13
COC(=O)c1cc(OC)c(OC)cc1NC(=O)c1ccc(OC)c(OC)c1	10	3	0	12	52*	-11
CCOc1ccccc1NC(=O)C(=O)N/N=C/c1cc(Br)ccc1O	-23	1	-7	-4	57*	19
Cc1cccc(C(=O)OCC(=O)NCc2cccs2)c1	-15	4	-2	-8	-1	-3
CC(C)(C)c1cc(Br)c(O)c(N=Nc2ccc(S(=O)(=O)N3CCOCC3)cc2)c1	27	5	1	85*	-2	25
COc1ccc(-c2cc(C(=O)NNC3=NCCC3)c3c(C)nn(-c4ccccc4)c3n2)cc1	-9	-6	-3	25	84*	-2
CCC(=O)NC(c1ccc(Cl)cc1Cl)c1ccc2cccnc2c1O (stereo not drawn)	-28	-3	-21	55*	45	0
COc1ccc(OC)c(Nc2nc(-c3cccs3)cs2)c1	31	-4	-9	.	-6	-1
Cc1ccc(COc2ccccc2-c2cc(C(=O)N/N=C/c3cccnc3)[nH]n2)cc1	-15	-2	0	4	50*	10
SMILES	PfG6PD inh	APOBEC3A inh	A3G deaminase	TAG inh	Cardio protect	NadD inh
Cc1cc(C(=O)CN2c3cccc4cccc(c34)S2(=O)=O)c(C)n1C	16	2	4	-2	14	18
Cc1cc(C)nc(SCc2ccc(C(=O)N/N=C/c3ccncc3)cc2)n1	-8	-2	-10	-5	-4	-6
CCN(CC(=O)Nc1ccccc1C(F)(F)F)C(=O)/C=C/c1ccc(Cl)c([N+](=O)[O-])c1	-5	31	-6	-9	-7	-3
O=C(Nc1nc(-c2ccccc2)cs1)Nc1ccc(F)cc1F	3	3	0	7	-22	-4
Cc1ccc(/C=C2\SC(=S)N(/N=C/c3cc([N+](=O)[O-])ccc3O)C2=O)o1	51	89	72	.	10	37*
CCCCSc1nc2sc3c(c2c(=O)[nH]1)CCC3	-4	1	-2	.	3	-4
CC(=O)NC(c1cc(F)c2cccnc2c1O)C1CC1 (stereo not drawn)	6	-3	-6	26	55*	2
CCOC(=O)Cc1cc(=O)[nH]n(-c2ccccc2)c1=O	-3	.	.	-14	-1	1
CCCCCc1cc(=O)oc2c(C(CCN3CCCC3)c3ccc(N(C)C)cc3)c(OC)cc(OC)c12 (stereo not drawn)	14	3	-3	68*	-13	11
COc1ccccc1-c1n[nH]c(=S)n1N	5	-6	-2	16	-9	2
COCCN=c1scc(-c2ccco2)n1/N=C/c1ccc(O)c(O)c1O	55	51	70	28	23	39*
CCN(CC)CCn1c(NC(=O)c2ccc(Cl)cc2)nc2ccccc21	11	-2	-5	.	62*	-8
CCc1cc2cccc(C)c2nc1SCC(=O)N1CCN(C(=O)c2ccco2)CC1	-10	-1	-8	-15	59*	10
CC(C)c1ccccc1NC(=O)COC(=O)c1c2c(nc3ccccc13)CCN(Cc1ccccc1)C2	23	2	-3	.	66*	17
NC(=O)c1cccc(Nc2nc(C(N)CCc3ccccc3)cs2)n1 (stereo not drawn)	.	.	.	15	77*	1
CCn1c(Cl)c(C=O)s/c1=N\S(=O)(=O)c1ccccc1	31	-6	8	85*	-12	-2
COc1cc2ccccc2cc1C(=O)N1CC(C)CC(C)C1 (stereo not drawn)	-13	-4	-7	-22	-1	-4
CCc1ccc2nc(SCC(=O)N3CC(=O)Nc4ccccc43)c(C#N)cc2c1	-1	-2	-6	51*	0	15
COc1ccc(C(=O)N/C(=C\c2cn(S(=O)(=O)N(C)C)c3ccccc23)C(=O)N2CCN(C)CC2)cc1	13	-1	-4	.	-2	-2
Cc1cc(Nc2ccccc2C(=O)O)nc2nc3ccccc3c(=O)n12	-15	-2	-1	.	81*	-2
C[C@@H]1CN([C@@H](C)CO)C(=O)c2cc(NC(=O)c3ccccc3)ccc2O[C@@H](C)CCCCO[C@@H]1CN(C)Cc1ccc(C(F)(F)F)cc1	10	.	.	12	-15	17
COc1cccc(-c2nc3c(c(SCC(=O)N4CCOCC4)n2)Cc2c(CO)cnc(C)c2O3)c1	14	3	3	.	72*	-1
COc1ccc(N(Cc2ccccc2)S(=O)(=O)c2cccc(C(=O)NCC3CCCO3)c2)cc1 (stereo not drawn)	-36	-2	-2	5	3	-7
CCCC[C@H]1C2=C3[C@@H](CC(C(=O)OC)=C[C@@H](C(=O)OC)[C@H]3C(C)(C)C2=O)n2c(=O)n(-c3ccccc3)c(=O)n21	2	0	-11	3	4	-1

Screening results as filed in PubChem BioAssay.
